The results in this text go back to ChEMBL document CHEMBL3988442, “University of Dundee, Small-Polar-MMV Screening Library” (2021).

The target of the first assay is T1, Aspartate--tRNA(Asp/Asn) ligase (Mycobacterium tuberculosis (strain ATCC 25618 / H37Rv)) (UniProt P9WFW3). Note: in the data most compounds retested in dose-response had high values.
T1 sequence (whole entry): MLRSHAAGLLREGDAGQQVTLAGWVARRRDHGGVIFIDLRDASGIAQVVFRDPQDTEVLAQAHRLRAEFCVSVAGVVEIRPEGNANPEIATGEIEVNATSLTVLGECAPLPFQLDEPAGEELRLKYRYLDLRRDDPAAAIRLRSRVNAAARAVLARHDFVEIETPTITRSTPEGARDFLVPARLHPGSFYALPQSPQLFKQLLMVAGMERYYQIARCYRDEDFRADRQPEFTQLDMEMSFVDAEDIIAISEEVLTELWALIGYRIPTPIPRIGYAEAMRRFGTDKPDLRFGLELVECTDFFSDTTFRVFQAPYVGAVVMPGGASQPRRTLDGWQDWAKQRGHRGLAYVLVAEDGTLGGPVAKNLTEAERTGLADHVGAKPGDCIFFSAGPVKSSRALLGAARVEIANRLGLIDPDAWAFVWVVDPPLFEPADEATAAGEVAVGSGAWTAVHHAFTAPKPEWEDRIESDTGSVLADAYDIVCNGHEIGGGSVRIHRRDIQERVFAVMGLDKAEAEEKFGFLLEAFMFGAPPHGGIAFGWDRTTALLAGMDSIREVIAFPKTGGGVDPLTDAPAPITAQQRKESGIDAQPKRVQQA
Nature of the assay: Assay for Asp RNA synthetase-1 from Mycobacterium tuberculosis. More on the design: scale not given: direction of the effect not stated beside the values. The settings on record: 30 µM. Format: functional.
Regarding `COCC1CN(Cc2ccc(C)o2)Cc2cn(C)nc21` (stereo not given), the Percent Effect turned out to be 11.7%.
Turning to `O=C(c1cscn1)N1CCC[C@]2(C[C@H](OCC3CC3)CO2)C1`, the Percent Effect came to 3.34%.
For the compound `O=C(Cc1ccc2c(c1)OCO2)N1CCN(c2cnccn2)CC1`, the Percent Effect is -3.06%.
The same measure, in the same setting: in the case of `O=C(CN1CCCC(Cn2cncn2)C1)NCCOc1ccccc1` (stereo not given) it was -2.48%.
Same read-out and setting: with `CCOCCCn1c(NC(=O)c2ccc(C)nc2)nc2ccccc21` the figure was -3.79%.
On the same count and under the same terms, in the case of `Cc1ccc(-c2noc(CN3CCOC(Cn4cncn4)C3)n2)cc1` (stereo not given) it was 3.79%.
In the case of `COCCN1CCC2(CC1)CN(C(=O)N(C)C)c1ccc(C)cc12`, the Percent Effect came to 0.0764%.
On the same count and under the same terms, with `Cc1cccc(CN2CCc3nnc(CO)n3CC2)n1` the figure was 0.728%; with `Cc1cc(NC(=O)CN2CCCC2c2noc(C(C)C)n2)n(C)n1` (stereo not given), -2.48%.
Still for that read-out and setting: in the case of `Cc1csc(NC(=O)CN2CCC(c3ccnn3CCO)CC2)n1` it was -8.82%; in that of `Cc1[nH]c(=O)[nH]c(=O)c1CN1CCCC(CCc2ccccc2)C1` (stereo not given), -0.814%.
As for `CN1CCN(C(=O)c2cncc(CC3CCCN(C)C3)c2)CC1` (stereo not given), the Percent Effect is -1.68%.
On the same count and under the same terms, in the case of `CCNC(=O)c1ccnc(NCC2COc3cc(OC)ccc3C2)c1` (stereo not given) it was -2.64%; in that of `CCN1CCN(c2ncc(-c3cc(C)no3)c(-c3ccc(C)s3)n2)CC1`, 2.72%; in that of `Cn1ncc2c(NCCC34CCCN3CCC4)nc(C3CCCC3)nc21`, 8.28%.
On the same count and under the same terms, in the case of `O=C(NCC1CC1)[C@H]1C[C@@H]2CCN(Cc3nccs3)C[C@@H]2O1` it was -3.13%; in that of `CN1CCN(C2CCN(CC(=O)NCC(F)(F)F)CC2)C1=O`, -5.68%.
Same read-out and setting: in the case of `CCc1nc(C(=O)N2CCN(C)CC2C)nn1-c1ccccc1Cl` (stereo not given) it was 11.5%; in that of `CCc1cc(NCC(O)CN2CCCCC2)n2ncnc2n1` (stereo not given), 8.06%.
With `c1ccc(CCN2CCOC(Cn3cccn3)C2)nc1` (stereo not given), the Percent Effect was -0.259%.
The same measure, in the same setting: with `CCn1c(CN(C)C)nnc1C1CCN(c2ccnc(C)c2)CC1` the figure was 4.18%; with `COCCOc1ccc(NC(=O)N2CCCC2c2cc(C)no2)cn1` (stereo not given), -5.36%.
As to `Cn1c(Cn2cccn2)nnc1C1CCN(Cc2cccnc2N)CC1`, the Percent Effect was -5.74%.
Still for that read-out and setting: in the case of `Cc1ccoc1C(=O)NC1CCN(Cc2cccc3c2OCCO3)CC1` it was -2.4%.
Turning to `CC1(C(=O)N2CCOCC2)CN(Cc2ccccc2F)CCO1` (stereo not given), the Percent Effect was -0.309%.
On the same count and under the same terms, in the case of `O=C(c1ccc(C(F)(F)F)nc1)N1CCCC(n2cncn2)C1` (stereo not given) it was -4.88%; in that of `CNC(=O)[C@H]1C[C@@H]2CN(C(=O)c3ccco3)C[C@@H]2N1S(C)(=O)=O`, -2.01%; in that of `CC(O)(CN1CCC2(CC1)OCCO2)c1cccc(C(F)(F)F)c1` (stereo not given), 1.23%.
Still for that read-out and setting: with `CC(C)c1nnc2ccc(N3CCC(C(=O)Nc4nccs4)CC3)nn12` the figure was -2.93%; with `COc1ccc(CC(=O)N2CCCCC2Cn2cccn2)cc1OC` (stereo not given), -2.34%.
With `CCOCC(O)CN1CCN(C(=O)c2cc(F)ccc2C)CC1` (stereo not given), the Percent Effect is -0.759%.
Still for that read-out and setting: in the case of `Cc1cc(N2CCCN(C(=O)Cc3ccc(O)c(Cl)c3)CC2)ccn1` it was 1.92%; in that of `Cc1nn(C)c(C)c1C1CCCN1C(=O)CCNc1ncccn1` (stereo not given), 6.63%.
With `Cc1nc(C)n(CC2CCCN2Cc2cn3ccsc3n2)n1` (stereo not given), the Percent Effect worked out at 1.75%.
Still for that read-out and setting: in the case of `Cc1nsc(NC(=O)N2CCC(C(C)(C)O)CC2)n1` it was 0.0141%; in that of `O=C(NCCc1ccccc1)C1CCCN(c2ccc3nncn3n2)C1` (stereo not given), -2.08%; in that of `Cc1nc(C)n(CC2CCCCN2Cc2ncc(C(C)(C)C)o2)n1` (stereo not given), -7.07%.
In the case of `CCN(CC)S(=O)(=O)N1CCCC(c2ccc(C(=O)O)cc2)C1` (stereo not given), the Percent Effect was -0.279%.
Regarding `Cc1ccc(-c2nc(CN3CCOC(Cn4cccn4)C3)cs2)o1` (stereo not given), the Percent Effect is -1.71%.
Turning to `CC(CNC(=O)c1ccc(F)cc1Cl)N1CCCC1` (stereo not given), the Percent Effect came to 0.39%.

A further assay concerns the target Shiga toxin 2 (Escherichia coli O157:H7) (UniProt P09385+P09386). Nature of the assay: E. coli 0.157:H7 Shiga Toxin SOP - stx2 screening assay. Also on record: scale not given: direction of the effect not stated beside the values. Format: functional. Particulars: 30 µM.
With `COCC1CN(Cc2ccc(C)o2)Cc2cn(C)nc21` (stereo not given), the Percent Effect was -13.2%.
For `O=C(c1cscn1)N1CCC[C@]2(C[C@H](OCC3CC3)CO2)C1`, the Percent Effect was -17.4%.
As for `O=C(Cc1ccc2c(c1)OCO2)N1CCN(c2cnccn2)CC1`, the Percent Effect stood at 19%.
Still for that read-out and setting: in the case of `O=C(CN1CCCC(Cn2cncn2)C1)NCCOc1ccccc1` (stereo not given) it was -0.612%; in that of `CCOCCCn1c(NC(=O)c2ccc(C)nc2)nc2ccccc21`, 14.9%; in that of `Cc1ccc(-c2noc(CN3CCOC(Cn4cncn4)C3)n2)cc1` (stereo not given), 5.98%.
As for `COCCN1CCC2(CC1)CN(C(=O)N(C)C)c1ccc(C)cc12`, the Percent Effect was -2.72%.
The same measure, in the same setting: in the case of `Cc1cccc(CN2CCc3nnc(CO)n3CC2)n1` it was -10.4%; in that of `Cc1cc(NC(=O)CN2CCCC2c2noc(C(C)C)n2)n(C)n1` (stereo not given), 5.27%.
Consider `Cc1csc(NC(=O)CN2CCC(c3ccnn3CCO)CC2)n1`, for which the Percent Effect was -16.7%.
The same measure, in the same setting: in the case of `Cc1[nH]c(=O)[nH]c(=O)c1CN1CCCC(CCc2ccccc2)C1` (stereo not given) it was -2.29%.
`CN1CCN(C(=O)c2cncc(CC3CCCN(C)C3)c2)CC1` (stereo not given): the Percent Effect is -19.2%.
Turning to `CCNC(=O)c1ccnc(NCC2COc3cc(OC)ccc3C2)c1` (stereo not given), the Percent Effect was -9.33%.
Take `CCN1CCN(c2ncc(-c3cc(C)no3)c(-c3ccc(C)s3)n2)CC1`: the Percent Effect was 2.82%.
Same read-out and setting: with `Cn1ncc2c(NCCC34CCCN3CCC4)nc(C3CCCC3)nc21` the figure was -7.47%; with `O=C(NCC1CC1)[C@H]1C[C@@H]2CCN(Cc3nccs3)C[C@@H]2O1`, 0.967%.
In the case of `CN1CCN(C2CCN(CC(=O)NCC(F)(F)F)CC2)C1=O`, the Percent Effect is -21%.
The same measure, in the same setting: in the case of `CCc1nc(C(=O)N2CCN(C)CC2C)nn1-c1ccccc1Cl` (stereo not given) it was 26.3%.
Same read-out and setting: in the case of `CCc1cc(NCC(O)CN2CCCCC2)n2ncnc2n1` (stereo not given) it was -8.11%.
Turning to `c1ccc(CCN2CCOC(Cn3cccn3)C2)nc1` (stereo not given), the Percent Effect stood at 0.927%.
As to `CCn1c(CN(C)C)nnc1C1CCN(c2ccnc(C)c2)CC1`, the Percent Effect is -16.1%.
The same measure, in the same setting: in the case of `COCCOc1ccc(NC(=O)N2CCCC2c2cc(C)no2)cn1` (stereo not given) it was 25.9%; in that of `Cn1c(Cn2cccn2)nnc1C1CCN(Cc2cccnc2N)CC1`, -18.3%; in that of `Cc1ccoc1C(=O)NC1CCN(Cc2cccc3c2OCCO3)CC1`, -34.8%.
Still for that read-out and setting: with `CC1(C(=O)N2CCOCC2)CN(Cc2ccccc2F)CCO1` (stereo not given) the figure was 1.31%; with `O=C(c1ccc(C(F)(F)F)nc1)N1CCCC(n2cncn2)C1` (stereo not given), -8.71%.
For `CNC(=O)[C@H]1C[C@@H]2CN(C(=O)c3ccco3)C[C@@H]2N1S(C)(=O)=O`, the Percent Effect is -24.9%.
For `CC(O)(CN1CCC2(CC1)OCCO2)c1cccc(C(F)(F)F)c1` (stereo not given), the Percent Effect was -7.35%.
The same measure, in the same setting: with `CC(C)c1nnc2ccc(N3CCC(C(=O)Nc4nccs4)CC3)nn12` the figure was -32.8%; with `COc1ccc(CC(=O)N2CCCCC2Cn2cccn2)cc1OC` (stereo not given), -6.84%; with `CCOCC(O)CN1CCN(C(=O)c2cc(F)ccc2C)CC1` (stereo not given), 9.83%.
Same read-out and setting: with `Cc1cc(N2CCCN(C(=O)Cc3ccc(O)c(Cl)c3)CC2)ccn1` the figure was -29.5%; with `Cc1nn(C)c(C)c1C1CCCN1C(=O)CCNc1ncccn1` (stereo not given), 13.4%; with `Cc1nc(C)n(CC2CCCN2Cc2cn3ccsc3n2)n1` (stereo not given), -76%.
Regarding `Cc1nsc(NC(=O)N2CCC(C(C)(C)O)CC2)n1`, the Percent Effect was -27.4%.
Same read-out and setting: in the case of `O=C(NCCc1ccccc1)C1CCCN(c2ccc3nncn3n2)C1` (stereo not given) it was -7.24%; in that of `Cc1nc(C)n(CC2CCCCN2Cc2ncc(C(C)(C)C)o2)n1` (stereo not given), -41%; in that of `CCN(CC)S(=O)(=O)N1CCCC(c2ccc(C(=O)O)cc2)C1` (stereo not given), -2.52%.
`Cc1ccc(-c2nc(CN3CCOC(Cn4cccn4)C3)cs2)o1` (stereo not given): the Percent Effect is -9.02%.
On to `CC(CNC(=O)c1ccc(F)cc1Cl)N1CCCC1` (stereo not given), for which the Percent Effect is -4.69%.
